Results filed as inconclusive are left out. Entries that show only a call come without a potency. The source made the active and inactive calls. Unless noted, calls come from the whole dose curve; as a rule, active = well fitted curve in the direction sought with a large enough effect; inconclusive = small, poorly fitted or top-dose-only effect, or another doubt; inactive = no such curve, though single readings can be large; an effect the other way counts as inactive or inconclusive.
Experiments:
[1] = molecular target: Cytochrome P450 2C19 (Homo sapiens) (UniProt P33261); experiment: qHTS Assay for Inhibitors and Substrates of Cytochrome P450 2C19 (AID 899); note: nearly all actives have a fitted effect of over 60% in size; note: potency is the fitted concentration of half-maximal effect
Cytochrome P450 2C19 (Homo sapiens), sequence (P33261 whole entry, looked up): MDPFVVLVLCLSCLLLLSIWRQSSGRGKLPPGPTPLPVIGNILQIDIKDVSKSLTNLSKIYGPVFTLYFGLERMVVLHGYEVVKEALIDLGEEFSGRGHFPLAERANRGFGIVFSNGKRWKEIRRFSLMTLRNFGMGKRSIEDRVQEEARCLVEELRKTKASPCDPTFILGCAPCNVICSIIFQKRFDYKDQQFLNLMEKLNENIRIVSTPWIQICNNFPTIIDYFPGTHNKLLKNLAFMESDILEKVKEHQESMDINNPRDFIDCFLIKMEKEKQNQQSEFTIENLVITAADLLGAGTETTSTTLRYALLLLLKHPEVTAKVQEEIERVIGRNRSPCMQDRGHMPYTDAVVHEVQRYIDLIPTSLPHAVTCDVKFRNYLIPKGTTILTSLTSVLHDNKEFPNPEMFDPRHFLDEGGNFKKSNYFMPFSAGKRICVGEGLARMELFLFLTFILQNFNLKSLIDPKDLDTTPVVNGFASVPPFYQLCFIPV
How it was run: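 Reactions contain 5nM enzyme, 10uM Luciferin-H EGE (KM) and 50mM KPO4; compound preincubates 10 min at 37C, NADPH regeneration starts turnover for 60 min. Luminescence after detection reagent gives activity.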

[2] = Confirmation and Secondary Assay for Modulators of Hemoglobin Beta Chain Splicing at IVS2 654 locus (AID 910);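 note: HeLa cells stably carrying EGFP split by mutant beta-globin IVS2-654 intron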
How it was run: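 Readout: per-well total peak green fluorescence (488 nm ex, 500–520 nm em) from objects 5–250 µm, reflecting correct splicing of an EGFP-654 reporter. Compounds were applied for 2 days at 37 °C to overnight-plated HeLa EGFP-654 cells; controls were DMSO and 500 nM IVS2-654 PNA.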

[3] = Confirmation and Secondary Assay for Modulators of Hemoglobin Beta Chain Splicing at IVS2 705 locus (AID 930);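 note: HeLa cells stably expressing the EGFP-705 splicing reporter; GFP fluorescence per well restored by corrected splicing of the IVS2-705 intron in EGFP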
How it was run: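 Read-out: total peak GFP fluorescence per well (488 nm excitation, 500-520 nm emission) by laser-scanning cytometry. Cells: HeLa EGFP-705 splicing reporter, 2 days compound exposure in Optimem/2% FCS.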

[4] = molecular target: DNA dC->dU-editing enzyme APOBEC-3G (Homo sapiens) (UniProt Q9HC16); experiment: qHTS for inhibitors of Vif-A3G interactions: Validation (AID 588379)
DNA dC->dU-editing enzyme APOBEC-3G (Homo sapiens), sequence (Q9HC16 whole entry, looked up): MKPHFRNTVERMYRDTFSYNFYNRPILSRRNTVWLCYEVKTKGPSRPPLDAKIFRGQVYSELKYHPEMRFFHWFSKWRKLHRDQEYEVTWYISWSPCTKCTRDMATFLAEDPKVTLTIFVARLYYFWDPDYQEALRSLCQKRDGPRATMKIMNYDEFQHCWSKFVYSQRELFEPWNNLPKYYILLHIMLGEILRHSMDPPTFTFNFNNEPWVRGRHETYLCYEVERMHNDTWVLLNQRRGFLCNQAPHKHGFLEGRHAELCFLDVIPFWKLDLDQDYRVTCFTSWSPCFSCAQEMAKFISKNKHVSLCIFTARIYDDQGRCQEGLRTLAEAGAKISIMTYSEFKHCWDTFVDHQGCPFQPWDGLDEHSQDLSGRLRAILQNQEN
How it was run: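 Yellow fluorescence (Ex 488, Em 500-530) of Vif-coexpressing HeLa A3G-eYFP cells, scanned by Acumen cytometer, reports blocked A3G degradation. Cells plated at 700/well overnight at 37 deg C before compound addition, then a further overnight compound incubation at 37 deg C.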

[5] = molecular target: Guanine nucleotide-binding protein G(i) subunit alpha-1 (Homo sapiens) (UniProt P63096); experiment: qHTS Assay for Inhibitors of RGS12 GoLoco Motif Activity (Green Fluorophore) (AID 879);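 note: negative values mean loss of peptide binding seen as reduced polarization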
Guanine nucleotide-binding protein G(i) subunit alpha-1 (Homo sapiens), sequence (P63096 whole entry, looked up): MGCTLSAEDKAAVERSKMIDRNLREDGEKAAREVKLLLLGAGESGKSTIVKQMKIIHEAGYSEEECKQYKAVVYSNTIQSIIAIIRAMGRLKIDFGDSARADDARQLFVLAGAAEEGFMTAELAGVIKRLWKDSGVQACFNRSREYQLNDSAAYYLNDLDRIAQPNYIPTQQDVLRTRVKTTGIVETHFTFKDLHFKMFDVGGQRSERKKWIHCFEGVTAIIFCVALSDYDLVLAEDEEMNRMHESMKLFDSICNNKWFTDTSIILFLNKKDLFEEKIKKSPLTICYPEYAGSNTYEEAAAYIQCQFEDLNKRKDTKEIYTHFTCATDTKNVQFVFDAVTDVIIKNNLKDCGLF
How it was run: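 A drop in FITC polarization marked displacement of the FITC-tagged RGS12 GoLoco peptide (10 nM) from Gαi1 (50 nM). Compounds were incubated 10 min at room temperature in Tris pH 7.5 buffer containing 150 mM NaCl, 0.1 mM GDP and 0.05% NP40; unlabeled peptide titration served as control.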

[6] = qHTS Assay for Identification of Small Molecule Agonists for Thrombopoietin (TPO) Signaling Pathway (AID 917)
How it was run: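 Human TPO receptor–transfected Ba/F3 cells (murine, IL-3-dependent) in IL-3-deficient medium; compounds plus TPO at EC50, 26 pM final; 24 hrs, 37 C; GpIIb-luciferase luminescence after 10 min RT detection.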

[7] = molecular target: Muscarinic acetylcholine receptor M1 (Rattus norvegicus) (UniProt P08482); experiment: qHTS Assay for Antagonists of Acetylcholine Muscarinic M1 Receptor: Kinetic Measurement of Intracellular Calcium Response (AID 943);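 note: Fluo-4 calcium signal as peak divided by basal fluorescence over 4 min; nearly all actives have a fitted effect of over 75% in size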
Muscarinic acetylcholine receptor M1 (Rattus norvegicus), sequence (P08482 whole entry, looked up): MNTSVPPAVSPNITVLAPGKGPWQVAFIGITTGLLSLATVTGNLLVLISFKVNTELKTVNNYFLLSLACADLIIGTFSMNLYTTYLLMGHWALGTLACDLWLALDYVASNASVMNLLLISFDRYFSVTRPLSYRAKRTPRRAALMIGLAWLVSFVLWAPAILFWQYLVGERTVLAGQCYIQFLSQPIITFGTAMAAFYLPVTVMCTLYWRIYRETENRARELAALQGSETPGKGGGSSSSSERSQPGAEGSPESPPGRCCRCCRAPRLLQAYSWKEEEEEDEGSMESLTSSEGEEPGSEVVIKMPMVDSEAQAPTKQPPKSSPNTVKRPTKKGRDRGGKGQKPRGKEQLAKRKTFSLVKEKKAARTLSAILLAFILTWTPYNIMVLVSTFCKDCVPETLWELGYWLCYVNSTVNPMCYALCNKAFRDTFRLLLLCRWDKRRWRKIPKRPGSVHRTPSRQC
How it was run: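 Quantitative HTS in CHO-M1 (rat receptor) cells: 10 min compound exposure ahead of 100 nM carbachol, Fluo-4 fluorescence followed 4 min, value expressed as peak-to-basal ratio.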

[8] = molecular target: Muscarinic acetylcholine receptor M1 (Rattus norvegicus) (UniProt P08482); experiment: qHTS Assay for Antagonists of Acetylcholine Muscarinic M1 Receptor: Measurement of IP-One Response (AID 944); note: nearly all actives have a fitted effect of over 75% in size
How it was run: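 Antagonism was measured as loss of carbachol-driven (EC80) IP1 accumulation in CHO cells carrying rat M1, using a homogeneous IP-One TR-FRET kit read at 620 and 665 nm.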

[9] = molecular target: Pyruvate kinase (Leishmania mexicana) (UniProt Q27686); experiment: qHTS Validation Assay for Inhibitors of Leishmania Mexicana Pyruvate Kinase (AID 945)
Pyruvate kinase (Leishmania mexicana), sequence (Q27686 2-499 E452W): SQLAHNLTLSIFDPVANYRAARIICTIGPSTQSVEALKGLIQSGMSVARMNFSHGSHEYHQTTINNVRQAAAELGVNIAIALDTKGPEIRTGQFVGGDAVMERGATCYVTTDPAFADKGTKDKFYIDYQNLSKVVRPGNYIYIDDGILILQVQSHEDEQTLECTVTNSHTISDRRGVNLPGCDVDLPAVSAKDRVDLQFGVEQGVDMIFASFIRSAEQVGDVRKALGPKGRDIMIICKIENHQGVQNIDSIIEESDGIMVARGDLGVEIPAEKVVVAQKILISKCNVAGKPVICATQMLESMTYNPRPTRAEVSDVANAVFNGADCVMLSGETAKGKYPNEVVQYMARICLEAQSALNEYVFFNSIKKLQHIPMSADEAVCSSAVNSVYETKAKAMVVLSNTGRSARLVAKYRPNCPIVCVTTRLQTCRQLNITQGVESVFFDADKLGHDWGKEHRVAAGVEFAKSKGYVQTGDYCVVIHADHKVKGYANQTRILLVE
How it was run: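 Luminescent ATP detection (PKLight) after a 1 h room-temperature reaction of 0.2 nM LmPYK E451W mutant with 0.5 mM PEP and 0.1 mM ADP at pH 7.2. Activity is normalized to DMSO-only control wells.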

[10] = molecular target: Pyruvate kinase PKM (Homo sapiens) (UniProt P14618); experiment: qHTS Assay for Activators of Human Muscle Pyruvate Kinase (AID 954; active = well fitted curve in the direction sought with a large enough effect, not every such curve was filed as active)
Pyruvate kinase PKM (Homo sapiens), sequence (P14618 whole entry, looked up): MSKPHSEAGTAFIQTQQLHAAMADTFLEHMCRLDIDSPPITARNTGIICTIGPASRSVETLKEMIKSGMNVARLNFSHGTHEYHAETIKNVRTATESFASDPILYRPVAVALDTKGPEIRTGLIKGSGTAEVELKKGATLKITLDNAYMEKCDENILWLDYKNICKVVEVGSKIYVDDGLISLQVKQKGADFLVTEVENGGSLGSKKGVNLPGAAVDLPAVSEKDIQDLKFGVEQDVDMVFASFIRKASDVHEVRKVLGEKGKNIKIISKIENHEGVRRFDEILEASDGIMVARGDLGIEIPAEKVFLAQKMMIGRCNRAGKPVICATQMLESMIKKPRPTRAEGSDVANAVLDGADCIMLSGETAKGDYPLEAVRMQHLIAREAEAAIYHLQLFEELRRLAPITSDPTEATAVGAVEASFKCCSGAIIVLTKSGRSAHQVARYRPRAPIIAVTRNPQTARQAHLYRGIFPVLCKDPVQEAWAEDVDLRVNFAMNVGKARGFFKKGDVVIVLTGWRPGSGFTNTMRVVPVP
How it was run: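 PKM2, human, >95% pure, 0.1 nM; PEP 0.5 mM (Km), ADP 0.1 mM; 50 mM imidazole pH 7.2, 50 mM KCl, 0.01% Tween 20, 0.05% BSA; 1 h RT; luciferase luminescence readout.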

[11] = molecular target: Alpha-galactosidase A (Homo sapiens) (UniProt P06280); experiment: Counterscreen for Glucocerebrosidase Inhibitors: qHTS Assay for Human alpha-Galactosidase at pH 4.5 (AID 992)
Alpha-galactosidase A (Homo sapiens), sequence (P06280 whole entry, looked up): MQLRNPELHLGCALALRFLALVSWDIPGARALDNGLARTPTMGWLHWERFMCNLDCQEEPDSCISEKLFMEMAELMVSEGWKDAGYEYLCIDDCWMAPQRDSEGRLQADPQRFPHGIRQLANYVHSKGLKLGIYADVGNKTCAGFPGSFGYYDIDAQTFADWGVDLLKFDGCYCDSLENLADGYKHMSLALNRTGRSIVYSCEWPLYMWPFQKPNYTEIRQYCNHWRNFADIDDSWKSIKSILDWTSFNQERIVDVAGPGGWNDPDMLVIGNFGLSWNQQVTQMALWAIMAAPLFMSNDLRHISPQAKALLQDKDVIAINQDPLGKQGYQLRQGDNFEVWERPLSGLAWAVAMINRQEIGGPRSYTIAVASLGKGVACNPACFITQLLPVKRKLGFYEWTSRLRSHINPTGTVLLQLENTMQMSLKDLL
How it was run: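 Fluorogenic 4-MU alpha-D-galactoside (80 uM) hydrolysis, 2 nM enzyme, pH 4.5 citrate buffer + 0.005% Tween-20; 20 min RT; NaOH/glycine pH 10 stop; Ex365/Em440. Compounds titrated 0.7 nM–77 uM; Hill-equation AC50.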

[12] = molecular target: alpha-glucosidase (Oryza sativa, rice) (UniProt Q653V4); experiment: Counterscreen for Glucocerebrosidase Inhibitors: qHTS Assay for Rice alpha-Glucosidase at pH 5.0 (AID 997)
How it was run: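 Endpoint fluorogenic assay at pH 5.0: compounds (0.7 nM to 77 uM) titrated against 4 nM rice enzyme and 400 uM 4-MU-alpha-glucoside for 20 min at room temperature; NaOH/glycine stop, read ex 365/em 440 nm, Hill-fitted AC50.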

[13] = qHTS Assay for Identifying Gametocytocidal Compounds (AID 743244); note: potency is the fitted concentration of half-maximal effect; conditions: P. falciparum 3D7 stage III-V gametocytes, alamarBlue, 72 h; max response: stronger effect = lower value
How it was run: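 A resazurin-based viability read-out was applied to mature P. falciparum gametocytes: 72 h compound treatment, then 24 h dye incubation, with falling fluorescence signalling gametocytocidal effect.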

[14] = qHTS profiling for inhibitors of Plasmodium falciparum (3D7) proliferation (AID 743322);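 note: infected erythrocytes exposed to compound for 72 h before lysis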; conditions: P. falciparum 3D7 proliferation; at 9.63 µM (top of the series)
How it was run: (§1)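 Parasite DNA was quantified by SYBR Green I fluorescence (ex 485, em 535 nm) after overnight lysis in saponin/Triton buffer at room temperature. Cultures at 0.3% parasitemia and 2.5% hematocrit were first exposed to compound for 72 h at 37 C; signals were normalised to artemisinin (0.29 uM) and vehicle wells.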

[15] = qHTS profiling for inhibitors of Plasmodium falciparum (DD2) proliferation (AID 743323; call rule not given here); conditions: lower = more inhibition; at 9.63 µM (top of the series)
How it was run: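 1536-well qHTS; infected RBCs 0.3% parasitemia/2.5% Hct final; cpd 72 h 37 C 5% CO2; lysis buffer + SYBR Green I, o/n RT dark; FI 485/535; norm. to 0.29 uM artemisinin and DMSO, plate-stack corrected.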

[16] = qHTS profiling for inhibitors of Plasmodium falciparum (HB3) proliferation (AID 743324); conditions: Plasmodium falciparum HB3 blood-stage proliferation; at 9.63 µM (top of the series)
How it was run: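 SYBR Green fluorescence (485 ex/535 em) of lysed cultures, incubated overnight at room temperature in the dark, quantifies parasite DNA. Infected erythrocytes at 0.3% parasitemia and 2.5% hematocrit were exposed 72 h; values normalized to DMSO and 0.29 uM artemisinin controls.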

[17] = qHTS profiling of the MIPE4 collection as inhibitors of Plasmodium falciparum (3D7) proliferation (AID 743344; call rule not given here); conditions: P. falciparum 3D7 in erythrocytes, SYBR Green DNA fluorescence, 72 h; at 9.64 µM (top of the series)
How it was run: as §1

[18] = qHTS profiling of the MIPE4 collection as inhibitors of Plasmodium falciparum (DD2) proliferation (AID 743345; call rule not given here); conditions: P. falciparum Dd2 in erythrocytes, SYBR Green DNA, 72 h; at 9.64 µM (top of the series)
How it was run: as §1

[19] = qHTS profiling of the MIPE4 collection as inhibitors of Plasmodium falciparum (DD2) proliferation (Rep 2) (AID 743346; call rule not given here); conditions: P. falciparum Dd2 in erythrocytes, SYBR Green DNA, 72 h; at 9.64 µM (top of the series)
How it was run: as §1

[20] = qHTS profiling of the MIPE4 collection as inhibitors of Plasmodium falciparum (HB3) proliferation (AID 743347; call rule not given here); conditions: P. falciparum HB3 in erythrocytes, SYBR Green DNA, 72 h; at 9.64 µM (top of the series)
How it was run: as §1

C[C@@]1(O)CCOC(=O)C1
Potency [1]: inactive

CS(=O)(=O)Nc1cccc(-c2nc(Nc3ccccc3)c3ccccc3n2)c1
Potency [2]: inactive
Potency [3]: inactive

CS(=O)(=O)Nc1cccc(-c2nc(Nc3ccc(F)cc3)c3ccccc3n2)c1
Potency [1]: 7.94 µM (active)
Potency [2]: inactive
Potency [3]: inactive

CN(C)CCO[C@@H](c1ccc(Cl)cc1)c1ccccn1
Potency [1]: inactive

Cc1ccc2c(c1)c1c3n2CCN[C@H]3CCC1
outcome [4]: inactive

COc1ccc(CNc2ncncc2-c2ccccc2CN(C)C)c(OC)c1
Potency [2]: inactive
Potency [3]: inactive

C[C@H]1CC[C@@H]2[C@@H](C)[C@H]3[C@H](C[C@H]4[C@@H]5CC=C6C[C@@H](O[C@]7(O[C@H]8O[C@@H](C)[C@@H](O)[C@@H](O)[C@@H]8O)C[C@@H](O[C@@H]8O[C@H](CO)[C@@H](O)[C@H](O)[C@@H]8O)[C@@H](O)[C@H](CO)O7)CC[C@]6(C)[C@H]5CC[C@@]34C)N2C1
Potency [1]: inactive

COc1cc2cc3c4cc(OC)c(OC)cc4cc[n+]3c(C)c2cc1OC
Potency [2]: inactive
Potency [3]: inactive

CC(=O)/C(C)=N\O
outcome [5]: inactive
outcome [6]: inactive
outcome [7]: inactive
outcome [8]: inactive
outcome [9]: inactive
outcome [10]: inactive
outcome [11]: inactive
outcome [12]: inactive
outcome [4]: inactive

COc1cc(C2Oc3cc(C4Oc5cc(O)cc(O)c5C(=O)C4O)ccc3OC2CO)ccc1O (centres undefined)
Potency [2]: inactive
Potency [3]: inactive

Fc1ccc(Nc2nc(-c3cccnc3)nc3ccccc23)cc1
Potency [2]: inactive
Potency [3]: inactive

COc1ccc([C@@H]2CC(=O)c3c(O)cc(O)cc3O2)cc1O
outcome [4]: inactive

CC(=C(CCOP(=O)(O)O)SC(=O)c1ccccc1)N(C=O)Cc1cnc(C)nc1N
Potency [2]: inactive
Potency [3]: inactive

O[C@H](c1cc(C(F)(F)F)nc2c(C(F)(F)F)cccc12)[C@H]1CCCCN1
Potency [13]: 0.0894 µM (active)
remaining parasite growth % (stronger effect = lower value) [14]: -0.0865%
activity, percent of control [15]: 1.34%
remaining proliferation (% of control), lower = more inhibition [16]: 0.677%
parasite growth, % of DMSO control [17]: 8.08%
parasite growth remaining, % of DMSO control (lower = more inhibition) [18]: 8.4%
parasite growth, % of control (lower = inhibition) [19]: 18.7%
growth, % of control [20]: 4.87%

CO[C@@H]1C=CO[C@]2(C)Oc3c(C)c(O)c4c(O)c(c(C=NN5CCN(C)CC5)c(O)c4c3C2=O)NC(=O)C(C)=CC=C[C@H](C)[C@H](O)[C@H](C)[C@H](O)[C@H](C)[C@H](OC(C)=O)[C@H]1C
remaining parasite growth % (stronger effect = lower value) [14]: 5.75%
activity, percent of control [15]: 4.21%
parasite growth, % of DMSO control [17]: 5.98%
parasite growth remaining, % of DMSO control (lower = more inhibition) [18]: 11.9%
parasite growth, % of control (lower = inhibition) [19]: 22.5%
growth, % of control [20]: 5.71%

Clc1ccc([C@H](Cn2ccnc2)OCc2csc3c(Cl)cccc23)c(Cl)c1
Potency [1]: 0.251 µM (active)

Nc1ncnc2c1ncn2[C@@H]1O[C@H](COP(=O)(O)O)[C@@H](O)[C@@H]1O
Potency [1]: inactive

CC=C(/C(=C/C)c1ccc(O)cc1)c1ccc(O)cc1
Potency [1]: 3.16 µM (active)

FC(F)(F)c1ccccc1-c1ccc2ncnc(NC3CCNCC3)c2c1
Potency [1]: 3.98 µM (active)
Potency [2]: inactive
Potency [3]: inactive

Reference: PubChem BioAssay (NCATS)
